The list is not random: actives were taken first. Their share in the collection is about 1.4%.
Chronic BCR inh = inhibitors of chronic active B-cell receptor signaling; ABC-DLBCL IkBa-CBG/CBR reporter, luminescence ratio, 4 h; actives 0.05% (n = 340,000); Potency, µM (titrated, usually from 46.1 µM), usual class: inhibitors; active = well fitted inhibition curve with a large enough effect in the signal ratio, with a control signal flat, not every such curve was filed as active; inconclusive = small, poorly fitted or top-dose-only effect, or effect the other way, or a change in a side signal; the % refers to the signal ratio
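TMD8 ABC-DLBCL cells carrying doxycycline-inducible green luciferase fused to IkappaBalpha plus unfused red luciferase were exposed to compounds (up to 46 uM) for 4 hrs at 37C. Activity came from the overlap-corrected green/red luminescence ratio.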
Nrf2 activator = activators of Nrf2 (ARE) signaling. AREc32 ARE-luciferase reporter (MCF7-derived line), luminescence, 24 h. Potency, µM (titrated, usually from 46.1 µM), usual class: activators. actives 0.31% (n = 410,000); also: nearly all actives have a fitted effect of over 65% in size
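Each well held 1000 AREc32 cells, which were incubated with compound for 24 hr at 37 deg C after overnight attachment, and ARE reporter activity was quantified by firefly luciferase luminescence.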
a7 integrin act = activates integrin-mediated alleviation for muscular dystrophy; AID 624291; alpha7betagal myoblasts, beta-gal FDG fluorescence, 48 h; Potency, µM (titrated, usually from 38.3 µM), actives largely listed as activators; actives 0.064% (n = 350,000); also: nearly all actives have a fitted effect of over 60% in size
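alpha7betagal+/- myoblasts (passage 13, 250/well) treated 48 h at 37C with compounds at 1:260 dilution of DMSO stock. Lysed, then beta-galactosidase activity read as FDG fluorescence (ex 480/em 540) after 30 min, with pre-read for autofluorescence.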
N370S GC = inhibits or activates N370S mutant glucocerebrosidase. N370S GC spleen homogenate, 4MU-glucoside fluorescence. Potency, µM (series often up to 59.4 µM), actives largely listed as inhibitors. AID 2101. P04062. actives 0.092% (n = 330,000)
IL-2 act = IL-2 activation; IL-2 activation reporter assay, cell-based qHTS; stimulated with anti-CD3/CD4/CD28 beads; in transgenic mouse T cells; activation, % (series mostly up to about 46 µM); actives 0.065% (n = 360,000); AID 652025; in the data active = activation above about 50%; inconclusive = mostly about 30% to 49%
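Unstimulated transgenic mouse T cells; 60-min compound exposure; bead-based TCR/CD4/CD28 stimulation; 18 h culture, 37 degrees C; dual fluorescence (EGFP, DsRed) plate cytometry.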
BRCA1 expr act = activators of BRCA1 expression | MCF7-BRCA1-FFLuc reporter, luminescence, 48 h; response scale: scaled: vehicle 0%, 10 µM genistein 100% | Potency, µM (doses to about 46.1 µM), actives largely listed as activators | actives 1.1% (n = 380,000); also: nearly all actives have a fitted effect of over 80% in size
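First, MCF7-BRCA1-FFLuc cells (2000/well) attach for 2 h; next, compounds are pin-added and incubated 48 h at 37 °C; finally, luciferase reagent is added and luminescence read after 15 min.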
Numbers stand for hits; 0 = inactive; ? = inconclusive; - = no result shown. Unless noted, calls follow the shape of the dose curve; as a rule, active = well fitted curve in the direction sought with a large enough effect; inconclusive = small, poorly fitted or top-dose-only effect, or another doubt; inactive = no such curve, though single readings can be large; an effect the other way counts as inactive or inconclusive.

SMILES | Chronic BCR inh | Nrf2 activator | a7 integrin act | N370S GC | IL-2 act | BRCA1 expr act
O=C(/C=C/c1ccccc1Cl)Nc1nc(-c2cccs2)ns1 | - | 6.3µM | - | - | - | -
Fc1ccc(-c2cn3cc(Cc4ccc(Cl)cc4)sc3n2)cc1 | - | 0 | - | - | - | 4.5µM
COc1cccc(NC(=O)CSc2nccn2Cc2ccc3c(c2)OCO3)c1 | - | 0 | - | - | - | -
COc1ccc(CNC(=O)Nc2cccc(C)c2)cc1 | 0 | 0 | 0 | 0 | 0 | 3.2µM
CCCCNC(=O)C1C(c2ccc(OC)cc2)=Nc2ccccc2N1C(=O)c1cccnc1 (centres undefined) | - | - | - | - | 0 | -
CN=c1scc(C)n1/N=C/c1ccc(O)c(O)c1O | ? | 0 | 0 | - | 0 | 0
CCCCC(=O)/C=C/n1c(=S)oc2ccccc21 | 0 | 10µM | 0 | 0 | 0 | 0
O=c1cc(O)c2c([nH]1)CCC2 | - | - | - | - | - | 0
O=C(Cc1ccccc1)c1ccc(O)cc1 | - | 0 | 0 | - | 0 | 11µM
CC(=O)c1ccc(NC(=O)CSCCO)cc1 | ? | 0 | 0 | 0 | 0 | 0
Cc1ccc(CNC(=O)CN(c2cc(C)cc(C)c2)S(=O)(=O)c2c(C)[nH]c(=O)[nH]c2=O)cc1 | - | 0 | - | - | - | -
O=C(CNC(=S)N(CCCN1CCOCC1)Cc1cccs1)NC1CCCCCCC1 | 0 | 0 | 0 | 4µM | 0 | 0
O=C(CNC(=O)c1ccccc1F)N/N=C/c1cccs1 | 0 | 0 | 0 | 0 | 0 | 10µM
CCN1CCN(c2ccc(NC(=O)c3ccccc3F)cc2Cl)CC1 | 0 | 0 | 0 | 0 | 0 | 7.1µM
CN(Cc1ccc(F)cc1)C(=O)CNC(=O)c1cccs1 | 0 | 0 | 0 | - | 0 | 0
O=C(Nc1nccs1)c1ccc2c(c1)OCO2 | ? | 0 | 0 | 0 | 0 | 8.91µM
COc1ccc(/C=N/Nc2ccccn2)cc1OC | ? | 0 | 0 | 0 | 0 | 10µM
Nc1cccc(C(=O)OCC(=O)c2ccccc2)c1 | 0 | 0 | 0 | 0 | 0 | 7.94µM
COC(=O)C(=Cc1ccc(OCc2ccc([N+](=O)[O-])cc2)c(OC)c1)C(=O)OC | 0 | 8.9µM | 0 | 0 | 0 | 0
O=c1[nH]c(=S)c2[nH]cnc2[nH]1 | - | - | - | - | - | 0
Cc1ccccc1NC(=O)/C(C#N)=C\c1ccsc1 | 0 | 8.91µM | 0 | 0 | 0 | 0
Cc1cc(O)ccc1Nc1cc(-c2cccc(N(C)C)c2)ncn1 | - | 0 | - | - | 0 | 5.6µM
Cc1ccc(S(=O)(=O)NCC(=O)OCCOc2cccc(Cl)c2)cc1 | 0 | 0 | 0 | - | 0 | 0
O=[N+]([O-])c1cc(-c2nc(-c3ccncc3)no2)cc([N+](=O)[O-])c1 | 0 | 0 | 0 | 0 | 0 | 0
CCOC(=O)C1CCCN(C(=O)CNS(=O)(=O)c2ccc(Br)s2)C1 (centres undefined) | 0 | 0 | 2µM | 0 | 0 | 0
SMILES | Chronic BCR inh | Nrf2 activator | a7 integrin act | N370S GC | IL-2 act | BRCA1 expr act
COc1ccc(CCNC(=O)COc2cc(O)c3c(c2)OC(C)(C)CC3=O)cc1OC | 0 | 0 | 0 | 0 | 0 | 0
Cc1ccc(N2CCN(S(=O)(=O)c3nnc(NC(=O)c4ccco4)s3)CC2)cc1 | 0 | 0 | 0 | 0 | 0 | 0
O=C(NCc1ccc(F)cc1)c1c2c(nc3ccccc13)CCC2 | 0 | 0 | 0 | 0 | 0 | 14µM
CC(=O)Oc1ccc(-c2cc3ccccc3oc2=O)cc1 | - | 0 | 0 | - | 0 | 13µM
O=C(NCc1cccs1)c1csc2c1CCCCC2 | 0 | 0 | 0 | 0 | 0 | 0
N#CN=c1snc(-c2ccccc2)n1-c1ccc(Br)cc1 | - | - | - | - | - | 0
C=C1NN(CC#N)C(=O)N1c1ccc(OCc2ccccc2)cc1 | - | - | - | - | - | 10µM
CCCC(=O)Nc1nnc(/C=C/c2ccc(OC)cc2)s1 | 0 | 0 | 0 | ? | 0 | 5.6µM
Cc1ccsc1C(=O)OCc1cc(=O)n2ccsc2n1 | ? | 0 | 0 | - | 0 | ?
Cc1ccc(C(=O)N2c3ccccc3CC2C)o1 (centres undefined) | 0 | 0 | 0 | ? | 0 | 3.98µM
C/C(=N/Nc1ccccc1C(=O)O)c1cccs1 | 0 | 0 | 0 | 0 | 0 | 10µM
CN(C)c1ccc(-c2nc3ccc(Cl)cn3c2Nc2ccc3c(c2)OCCO3)cc1 | - | 0 | - | - | - | 10µM
Cc1c(C(=O)OCC(=O)N2CCCC(C)C2)oc2ccccc12 (centres undefined) | 0 | 0 | 0 | 0 | 0 | 10µM
Cc1cccnc1Nc1nc(-c2ccc(O)cc2)cs1 | ? | 0 | 0 | 0 | 0 | 4.5µM
O=C(c1ccc(-c2ccccc2Cl)o1)N1CCCC(C(F)(F)F)C1 (centres undefined) | ? | 0 | 0 | - | 0 | 13µM
NC(=O)c1ccc(OCC2CCCO2)cc1 (centres undefined) | 0 | 0 | 0 | 0 | 0 | 0
CC(C)(C)C(=O)Cn1ncc(N2CCCC2)c(Br)c1=O | ? | 0 | 0 | 0 | 0 | 10µM
NC1C(O)OC(CO)[C@@H](O)[C@@H]1O[C@H]1O[C@@H](C(=O)O)C(O)C(O)C1O (some centres undefined) | - | - | - | 0 | - | -
COc1ccc(-c2nnc3n2N=C(c2ccc(OC)c(OC)c2)CS3)cc1 | - | - | - | 0 | - | -
O=C(Nc1ccccc1)c1cc2ccccc2c(=O)s1 | ? | 10µM | 0 | 0 | 0 | 0
COc1cc(-c2nnc(SCC(=O)NCc3ccccc3Cl)o2)cc(OC)c1OC | - | 0 | - | - | - | -
CC(C)CCN1C(N(C)C)=NC[C@@H]1C | 0 | 0 | 0 | 0 | 0 | 0
O=C(CN1CC(=O)Oc2ccccc21)OCC(=O)c1ccccc1 | ? | ? | 0 | 0 | 0 | 0
COc1ccc(S(=O)(=O)Nc2cccc3cccnc23)c([N+](=O)[O-])c1 | - | - | - | - | - | 0
CC(=O)c1ccc(NC(=O)CCCC(=O)c2ccccc2)cc1 | ? | 0 | ? | 0 | 0 | 0
Cc1nnc(SCC(=O)Nc2nsc(-c3ccc(C(C)(C)C)cc3)n2)s1 | ? | 0 | 0 | 0 | 0 | 1.12µM
COc1ccc(N(C(=O)c2snc(C(N)=O)c2N)C(C(=O)NCc2ccccc2)c2ccc(O)cc2)cc1 (centres undefined) | 0 | 0 | 0 | 0 | 0 | 0
Cc1ccc(NC(=O)Nc2cccs2)cc1 | 0 | 0 | 0 | 0 | 0 | 1.26µM
Clc1ccccc1COc1ccc(/C=N/n2cnnc2)cc1 | 0 | 0 | 0 | 0 | 0 | 0
O=C(Nc1cccc(-c2nc3ccccc3o2)c1)c1cccc2c(Cl)cccc12 | - | 0 | - | - | - | 0
